Data from PubChem BioAssay (EPA / NIEHS).
Inconclusive results are not listed. Activity calls are given as the source filed them. How the source made its calls, unless noted: active means hit-call score of the fitted dose curve at least 0.9, where 1 is the maximum; inactive means score below 0.9.

Legend:
[1] = CCTE_Shafer_MEA_dev_per_network_spike_spike_number_mean: CCTE's Neural Network Formation Assay for Mean Number of Spikes in a Network Spike, Shafer Lab (AID 2284053)
Method in brief: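 First, rat cortical cells (1.5 x 10^5/well) were seeded onto MEA wells; second, dosing began at plating and was refreshed on DIV 5 and 9; finally, network-spike spike counts across DIV 5–12 were summarized as AUC.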

[2] = CCTE_Shafer_MEA_dev_per_network_spike_spike_percent: CCTE's Neural Network Formation Assay for Percent of Spikes in a Network Spike, Shafer Lab (AID 2284054)
Method in brief: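 Developing networks of rat cortical neurons are dosed at day 0 and recorded extracellularly four times up to day 12. The endpoint is the area under the curve of percent spikes in network spikes, fitted in the negative direction relative to DMSO.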

[3] = CCTE_Shafer_MEA_dev_LDH: CCTE's Lactate Dehydrogenase Assay for Cytotoxicity in the Neural Network Formation Assay, Shafer Lab (AID 2284068; active means hit-call score of the fitted dose curve at least 0.9, where 1 is the maximum;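 further: exposure for twelve days from plating with re-dosing on DIV 5 and 9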)
Method in brief: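 Developing rat cortical networks on MEA plates are exposed to compound for 12 days from plating. LDH activity is measured spectrophotometrically, with DMSO as baseline.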

[4] = CCTE_Shafer_MEA_dev_AB: CCTE's Alamar Blue Assay for Cytotoxicity in the Neural Network Formation Assay, Shafer Lab (AID 2284083; active means hit-call score of the fitted dose curve at least 0.9, where 1 is the maximum;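 further: resazurin reduction fluorescence as viability of cultured neurons; twelve days of exposure from plating with re-dosing on DIV 5 and 9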)
Method in brief: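 Cytotoxicity companion to the developmental MEA: primary rat cortical neurons, 12-day exposure starting day 0, compound refreshed DIV 5 and 9; resazurin fluorescence, fitted against DMSO vehicle.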

[5] = CCTE_Shafer_MEA_acute_LDH: CCTE's Lactate Dehydrogenase Assay for Cytotoxicity in the Neural Acute Assay, Shafer Lab (AID 2284086; active means hit-call score of the fitted dose curve at least 0.9, where 1 is the maximum;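 further: active means LDH release rises above DMSO vehicle level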)
Method in brief: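 Medium collected from MEA wells of primary rat cortical cultures (DIV 13 or 15) immediately after 40 min chemical exposure is assayed spectrophotometrically for lactate dehydrogenase activity. Endpoint fitted in positive direction versus DMSO.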

[6] = CCTE_Shafer_MEA_dev_correlation_coefficient_mean: CCTE's Neural Network Formation Assay for Mean Correlation Coefficient, Shafer Lab (AID 2284093);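 further: well mean pairwise spike train correlation integrated as AUC over recording days 5 to 12; potency fitted for loss of correlation relative to DMSO vehicle wells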
Method in brief: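 Extracellular firing from rat cortical networks on 48-well MEAs, DMSO-referenced, negative fitting direction. Compound present from plating to DIV12; mean pairwise correlation per well integrated over DIV5–12 recordings by trapezoidal AUC.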

[7] = UKN4_HCS_LUHMES_neurite_outgrowth: University of Konstanz (UKN) Leist Lab Neurite Outgrowth Assay in human LUHMES cells (UKN4) (AID 2284206); details: actives raise or lower the signal
Method in brief: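 Human LUHMES cells were differentiated for two days, replated and treated with chemicals for 24 h. Neurite outgrowth was quantified as calcein-stained neurite area by HCS imaging, fitted bidirectionally relative to DMSO.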

[8] = IUF_NPC1b_proliferation_BrdU_72hr: Leibniz Research Institute for Environmental Medicine (IUF) 72-hour Neural Progenitor Cell Bromodeoxyuridine (BrdU) Proliferation Assay (NPC1b) (AID 2284207)
Method in brief: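 Neural progenitor spheres of human fetal origin are treated for three days; BrdU added for the last 16 h is quantified by luminescence ELISA, with DMSO as baseline and EGF/FGF omission as positive control.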

[9] = IUF_NPC1a_proliferation_area_72hr: Leibniz Research Institute for Environmental Medicine (IUF) 72-hour Neural Progenitor Cell Proliferation Area Assay (NPC1a) (AID 2284208)
Method in brief: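 Single 0.25–0.35 mm human fetal neural progenitor spheres in proliferation medium with EGF and FGF, exposed 72 h from plating without renewal at 37C, pH 7.2-7.6. Sphere area growth measured by automated phase-contrast imaging, relative to DMSO.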

[10] = IUF_NPC1_viability_72hr: Viability Assessment at 72 hours in the Leibniz Research Institute for Environmental Medicine (IUF) Neural Progenitor Cell Proliferation Assay (NPC1) (AID 2284209)
Method in brief: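 Spheres of primary human neural progenitors were plated singly in proliferation medium and treated for 72 h. Mitochondrial reduction of resazurin was then measured by fluorescence and analysed against DMSO controls.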

[11] = CCTE_Mundy_HCI_Cortical_Synap_Neur_Matur_NeuriteSpotCountPerNeuriteLength: CCTE's Synaptogenesis and Neurite Maturation Assay in rat cortical cells for Neurite Spot Count per Neurite Length, Mundy Lab (AID 2284210)
Method in brief: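 Neurite-associated synapse density (synaptophysin puncta per unit neurite length) is measured by fluorescence high-content imaging in rat cortical cultures treated from DIV 7 and fixed at DIV 12, with DMSO as negative control.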

[12] = CCTE_Mundy_HCI_Cortical_Synap_Neur_Matur_BPCount: CCTE's Synaptogenesis and Neurite Maturation Assay in rat cortical cells for Branch Point Count, Mundy Lab (AID 2284211)
Method in brief: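 HCI read-out of branch points from MAP2/synaptophysin/Hoechst immunofluorescence; rat cortical cultures, AraC DIV 5, dosing DIV 7, fixed DIV 12; fit in positive direction vs DMSO baseline.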

[13] = CCTE_Mundy_HCI_Cortical_NOG_NeuriteCount: CCTE's Neurite Outgrowth Assay in rat cortical cells for Neurite Count, Mundy Lab (AID 2284212);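 further: cells fixed about two days after chemical exposure began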
Method in brief: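 Rat cortical primary cells; compound added 2 h post-plating, 1/10 dilution of working solution. Anti-betaIII-tubulin/AF488 ICC; ArrayScan neurite count vs DMSO.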

[14] = CCTE_Mundy_HCI_Cortical_Synap_Neur_Matur_NeuriteLength: CCTE's Synaptogenesis and Neurite Maturation Assay in rat cortical cells for Neurite Length, Mundy Lab (AID 2284214)
Method in brief: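 Cultures of rat primary cortical cells received chemical at DIV 7 and were fixed at DIV 12, after glial arrest with AraC at DIV 5. Neurite length was measured by automated imaging of MAP2 immunofluorescence.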

[15] = CCTE_Mundy_HCI_Cortical_Synap_Neur_Matur_SynapseCount: CCTE's Synaptogenesis and Neurite Maturation Assay in rat cortical cells for Synapse Count, Mundy Lab (AID 2284218)
Method in brief: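 Cells were plated, allowed 2 hr to attach, treated with AraC at DIV 5, then exposed to chemicals from DIV 7 until DIV 12. After fixation and MAP2/synaptophysin immunolabelling, synapses per neuron were quantified by automated imaging against DMSO.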

[16] = CCTE_Mundy_HCI_Cortical_Synap_Neur_Matur_NeuriteCount: CCTE's Synaptogenesis and Neurite Maturation Assay in rat cortical cells for Neurite Count, Mundy Lab (AID 2284222);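 further: exposure from day 7 to day 12 in vitro with readout at day 12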
Method in brief: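 In this multiplexed morphology readout, rat primary cortical neurons are fixed at DIV 12 following dosing at DIV 7 and stained for MAP2, synaptophysin and nuclei. High-content image analysis yields neurite count.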

[17] = CCTE_Mundy_HCI_Cortical_Synap_Neur_Matur_CellBodySpotCount: CCTE's Synaptogenesis and Neurite Maturation Assay in rat cortical cells for Cell Body Spot Count, Mundy Lab (AID 2284223)
Method in brief: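 Primary rat cortical cultures, AraC added at DIV 5; dosed DIV 7 through DIV 12 […]. Fixed, stained for MAP2 and synaptophysin with Hoechst; cell body-associated synaptophysin puncta per neuron counted by high-content imaging, loss vs DMSO.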

[18] = CCTE_Mundy_HCI_hNP1_Pro_ResponderAvgInten: CCTE's Proliferation Assay in human neuroprogenitor cells, Mundy Lab (AID 2284224; active means hit-call score of the fitted dose curve at least 0.9, where 1 is the maximum;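 further: human neural progenitor cells hNP1 derived from WA09 embryonic stem cells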)
Method in brief: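 Human neuroprogenitors (hNP1, WA09 lineage) receive test chemical after 40 to 44 hours of attachment. A four-hour BrdU pulse begins twenty hours later, followed by fixation and high content imaging; signal is referenced to DMSO controls.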

[19] = UKN4_HCS_LUHMES_cell_viability: Viability Assessment in the University of Konstanz (UKN) Leist Lab Neurite Outgrowth Assay in human LUHMES cells (UKN4) (AID 2284232)
Method in brief: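 Cells switched to differentiation medium at day 0, replated on day 2 in medium lacking cAMP and GDNF, and compound-treated once attached. Live staining began 23.5 h later, imaging followed at 24 h.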

[20] = CCTE_Mundy_HCI_Cortical_NOG_NeuronCount: CCTE's Neurite Outgrowth Assay in rat cortical cells for Neuron Count, Mundy Lab (AID 2284236; active means hit-call score of the fitted dose curve at least 0.9, where 1 is the maximum;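 further: neurons counted by imaging betaIII-tubulin and Hoechst stained cortical cells; cells exposed to compound for about 48 hours before fixation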)
Method in brief: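 Read-out: neuron number by high-content imaging of betaIII-tubulin (Alexa Fluor-488) and Hoechst-labelled rat primary cortical cells.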

[21] = CCTE_Mundy_HCI_Cortical_NOG_BPCount: CCTE's Neurite Outgrowth Assay in rat cortical cells for Branch Point Count, Mundy Lab (AID 2284237);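 further: branch points counted about two days after chemical exposure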
Method in brief: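 Measured 50.33 h after dosing, this morphology endpoint uses rat primary cortical cultures labelled for betaIII-tubulin. Branch points are quantified by high-content imaging, with DMSO as negative control and baseline.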

[22] = CCTE_Mundy_HCI_hNP1_Casp3_7: CCTE's Caspase-Glo 3/7 Assay in human neuroprogenitor cells for Apoptosis, Mundy Lab (AID 2284240)
Method in brief: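 Neuroepithelial-lineage stem cells from WA09 embryonic cells were treated with chemicals after 40–44 h of culture. Twenty-four hours later, caspase-3/7 activation was detected luminescently after a 30 min room-temperature reagent step, with DMSO as baseline.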

[23] = CCTE_Mundy_HCI_hNP1_CellTiter: CCTE's Cell Titer-Glo 2 Assay in human neuroprogenitor cells for Viability, Mundy Lab (AID 2284241; active means hit-call score of the fitted dose curve at least 0.9, where 1 is the maximum)
Method in brief: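 Measures ATP content in human neural progenitors derived from WA09 embryonic cells. Read-out at 26.5 hours after dosing, with DMSO serving as the negative control and baseline.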

[24] = IUF_NPC2a_radial_glia_migration_120hr: Leibniz Research Institute for Environmental Medicine (IUF) 120-hour Neural Progenitor Cell Migration Assay for Radial Glia Migration (NPC2a) (AID 2284298)
Method in brief: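 Human fetal-cortex neural progenitor spheres (0.3 mm) plated on poly-D-lysine/laminin in N2 differentiation medium, exposed 120 h at 37C with half-medium renewal at day 3. Radial glia migration distance (um) measured from Hoechst-stained nuclei images; DMSO baseline.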

[25] = IUF_NPC2a_radial_glia_migration_72hr: Leibniz Research Institute for Environmental Medicine (IUF) 72-hour Neural Progenitor Cell Migration Assay for Radial Glia Migration (NPC2a) (AID 2284299)
Method in brief: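 Single 0.3 mm neurospheres were plated per well in N2 differentiation medium and exposed from the start of differentiation. After 72 hours, brightfield images were taken and radial glia migration from the sphere core edge was measured manually in four directions, averaged per well.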

[26] = IUF_NPC2b_neuronal_migration_120hr: Leibniz Research Institute for Environmental Medicine (IUF) 120-hour Neural Progenitor Cell Migration Assay for Neuron Migration (NPC2b) (AID 2284300)
Method in brief: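 0.3 mm hNPC spheres on poly-D-lysine/laminin in N2 differentiation medium exposed 120 h, half-medium refresh day 3; 7 concentrations, DMSO max 0.1%. Neuron (TUBB3) distance from sphere core by ICC imaging, normalised to radial glia migration.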

[27] = IUF_NPC3_neuronal_differentiation_120hr: Leibniz Research Institute for Environmental Medicine (IUF) 120-hour Neuronal Differentiation Assay (NPC3) (AID 2284301)
Method in brief: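 Neuronal differentiation of primary human neural progenitors measured by high-content imaging: percent TUBB3+ of Hoechst+ nuclei within migrated area at 120 h, seven-point serial dilution plus solvent control, gain or loss relative to DMSO.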

[28] = IUF_NPC4_neurite_length_120hr: Leibniz Research Institute for Environmental Medicine (IUF) 120-hour Neuronal Morphology Assay for Neurite Length (NPC4) (AID 2284302)
Method in brief: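 Neurons from differentiating human fetal neural progenitor spheres are scored for average neurite length after five days of compound exposure. Fitting uses DMSO as negative control.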

[29] = IUF_NPC5_oligodendrocyte_differentiation_120hr: Leibniz Research Institute for Environmental Medicine (IUF) 120-hour Oligodendrocyte Differentiation Assay (NPC5) (AID 2284304; active means hit-call score of the fitted dose curve at least 0.9, where 1 is the maximum;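 further: primary human fetal neural progenitor spheres plated to migrate and differentiate; share of O4-positive cells among Hoechst nuclei found by CNN image analysis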)
Method in brief: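 Human fetal neural progenitor spheres (0.3 mm) plated on poly-D-lysine/laminin in N2 differentiation medium and exposed for 120 h at 7 concentrations, with half-medium renewal at day 3. O4-positive cells identified by CNN, expressed as percent of Hoechst nuclei.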

[30] = IUF_NPC4_neurite_area_120hr: Leibniz Research Institute for Environmental Medicine (IUF) 120-hour Neuronal Morphology Assay for Neurite Area (NPC4) (AID 2284305; active means hit-call score of the fitted dose curve at least 0.9, where 1 is the maximum)
Method in brief: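 Endpoint at 120 h: automated imaging of TUBB3/Hoechst-stained differentiating human neural progenitor spheres, neurite area per neuron from skeletonization. DMSO solvent control, not above 0.1%, set the baseline; medium was half-replaced on day 3.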

[31] = IUF_NPC2-5_cytotoxicity_72hr: Cytotoxicity Assessment at 72 hours in the Leibniz Research Institute for Environmental Medicine (IUF) Neural Progenitor Cell Migration and Differentiation Assay for Cytotoxicity (NPC2-5) (AID 2284306; active means hit-call score of the fitted dose curve at least 0.9, where 1 is the maximum;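 further: LDH release into supernatant measured by resorufin fluorescence marking membrane damage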)
Method in brief: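 Primary human neural progenitor spheres migrate and differentiate on laminin. Compound is present from the start of differentiation, with DMSO kept at or below 0.1%. At 72 h, supernatant LDH is quantified fluorometrically, with values fitted in the positive direction.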

[32] = IUF_NPC2-5_cytotoxicity_120hr: Cytotoxicity Assessment at 120 hours in the Leibniz Research Institute for Environmental Medicine (IUF) Neural Progenitor Cell Migration and Differentiation Assay (NPC2-5) (AID 2284307; active means hit-call score of the fitted dose curve at least 0.9, where 1 is the maximum)
Method in brief: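 Human fetal (GW 16-19) neural progenitor spheres (0.3 mm) plated on poly-D-lysine/laminin in N2 differentiation medium, exposed 120 h with half-medium renewal at day 3; 7 concentrations plus solvent control, DMSO ≤0.1%. LDH release in supernatant read by resorufin fluorescence.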

[33] = IUF_NPC2-5_cell_number_120hr: Cell Number Assessment at 120 hours in the Leibniz Research Institute for Environmental Medicine (IUF) Neural Progenitor Cell Migration and Differentiation Assay (NPC2-5) (AID 2284308);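 further: count of Hoechst-stained nuclei in migration zone around plated human neural progenitor spheres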
Method in brief: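 Human fetal neural progenitor spheres (0.3 mm) plated on poly-D-lysine/laminin in N2 differentiation medium, exposed five days across 7 concentrations with half-medium refresh at day 3. Hoechst-positive nuclei counted in migration area at 120 h, relative to DMSO.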

[34] = IUF_NPC2-5_viability_120hr: Viability Assessment at 120 hours in the Leibniz Research Institute for Environmental Medicine (IUF) Neural Progenitor Cell Migration and Differentiation Assay (NPC2-5) (AID 2284312)
Method in brief: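 Human fetal (GW 16-19) neural progenitor spheres of 0.3 mm were plated on poly-D-lysine/laminin in N2 differentiation medium and exposed from day 0 for 120 h, with half-medium refresh at day 3. Viability was read as alamar blue resazurin-to-resorufin fluorescence against DMSO.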

[35] = CCTE_Mundy_HCI_iCellGluta_NOG_NeuriteLength: CCTE's Neurite Outgrowth Assay in iCellGluta cells for Neurite Length, Mundy Lab (AID 2284318; active means hit-call score of the fitted dose curve at least 0.9, where 1 is the maximum)
Method in brief: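 Automated high-content imaging of betaIII-tubulin (Alexa Fluor-488) and Hoechst-stained cells gave neurite length, normalized to the DMSO baseline.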

[36] = IUF_NPC1_cytotoxicity_72hr: Cytotoxicity Assessment at 72 hours in the Leibniz Research Institute for Environmental Medicine (IUF) Neural Progenitor Cell Proliferation Assay (NPC1) (AID 2284332; active means hit-call score of the fitted dose curve at least 0.9, where 1 is the maximum;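 further: rising LDH signal means more cytotoxicity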)
Method in brief: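 Membrane-integrity loss is scored from LDH released into the medium, detected as resorufin fluorescence, with activity fitted upward relative to baseline. Test material stays on human fetal-derived progenitor spheres for 72 h.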

[37] = CCTE_Mundy_HCI_iCellGluta_NOG_NeuriteCount: CCTE's Neurite Outgrowth Assay in iCellGluta cells for Neurite Count, Mundy Lab (AID 2284342; active means hit-call score of the fitted dose curve at least 0.9, where 1 is the maximum;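 further: chemical exposure about 48 hours starting 2 hours after plating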)

Measured: AC50

O=C1CC2(CCCC2)CC(=O)N1CCCCN1CCN(c2ncccn2)CC1
active: [1] 21.6 µM | [4] 15 µM | [6] 25 µM | [7] 15.3 µM | [13] 11.9 µM | [21] 9.79 µM
inactive: all other assays above
